MOR-DOR ag: agonists of OPRM1-OPRD1 heterodimerization, primary screen, cell-based, luminescence. 340,000 tested, 0.3% active. activation, % at 9.3 µM. AID 504326, 2011. cells. Mu-type opioid receptor (Homo sapiens) + Delta-type opioid receptor (Homo sapiens), …; in the data active means activation above about 18%;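 further: 0% = vehicle-treated cells and 100% = reference agonist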
HTR5A ag: HTR5A agonists in luminescence cell assay, primary screen, counter-screen for OPRM1-OPRD1 heterodimer agonist project, full-deck HTS. cell-based. activation, % at 9.3 µM. 340,000 tested, 0.61% active. AID 504692, 2011; in the data active means activation mostly above about 9.5%, no sharp cut-off; inactive means mostly below about 7.6%;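 further: 0% = cells with vehicle only and 100% = reference agonist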
Target sequence (P47898 whole entry, looked up): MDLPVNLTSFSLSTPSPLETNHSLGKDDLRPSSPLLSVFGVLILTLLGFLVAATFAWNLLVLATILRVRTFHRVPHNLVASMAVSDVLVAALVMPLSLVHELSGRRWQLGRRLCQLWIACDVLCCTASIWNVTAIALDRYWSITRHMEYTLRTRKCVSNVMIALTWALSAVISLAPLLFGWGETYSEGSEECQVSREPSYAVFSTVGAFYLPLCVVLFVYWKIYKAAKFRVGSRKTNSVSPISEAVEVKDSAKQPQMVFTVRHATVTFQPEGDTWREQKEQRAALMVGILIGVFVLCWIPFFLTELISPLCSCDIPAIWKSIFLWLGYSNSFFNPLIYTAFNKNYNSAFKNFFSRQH
HTR5A inv ag: HTR5A inverse agonists in luminescence cell assay, primary screen, counter-screen for OPRM1-OPRD1 heterodimer inverse agonist project, full-deck HTS; 340,000 tested, 0.083% active; AID 504634, 2011; 5-hydroxytryptamine receptor 5A (Homo sapiens), P47898; inhibition, % at 9.3 µM; HTR5A cell line, inverse agonism; in the data active means inhibition mostly above about 23%, no sharp cut-off; inactive means mostly below about 18%;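 further: 0% = cells with DMSO and 100% = no-cell wells with DMSO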
OPRM1-OPRD1 inv: inverse agonists of MOR-DOR heterodimerization, primary screen, cell-based, luminescence; 340,000 tested, 0.21% active; cell-based MOR-DOR heterodimer luminescence, inverse agonism; inhibition, % at 9.3 µM; AID 504357, 2011; in the data active means inhibition above about 22%, passing the limit was not always enough;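 further: 0% = cells with DMSO and 100% = wells without cells with DMSO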
Numbers without * were called inactive; i = inactive. Compounds with a hit are over-represented: about 1.1% of the library has one in this group of screens.

SMILES	MOR-DOR ag	HTR5A ag	HTR5A inv ag	OPRM1-OPRD1 inv
CN(C)S(=O)(=O)c1ccc(C(=O)NNC(=O)C23CC4CC(CC(C4)C2)C3)cc1	-3	-4	10	13
C=CCOc1ccc(CN(C)CC(O)COc2cccc3ccccc23)cc1 (stereo not given)	1	2	-35	-5
CC1CCCC/C1=N\NS(=O)(=O)c1ccc(Br)cc1 (stereo not given)	3	11*	-87	-17
COc1ccc(C(=O)SC2=NCCS2)cc1	2	12*	-13	-12
O=C(CSc1nc2c([nH]c3ccccc32)c(=O)n1-c1ccccc1F)NCC1CCCO1 (stereo not given)	-12	-18	60*	63*
Cc1oc2c(c1C(=O)c1ccc(Cl)cc1)C(=O)C(=O)c1ccccc1-2	3	0	0	-17
COc1ccccc1NS(=O)(=O)c1cccc(-n2c(O)c(C=Nc3ccccc3C(=O)O)c3ccccc3c2=O)c1	1	14*	34	-7
CN(C(=O)COC(=O)c1nc(Cl)ccc1Cl)c1ccccc1	-2	1	11	12
N#C/C(=C(/O)COC(=O)c1ccc(O)cc1)c1nc2ccccc2[nH]1	-2	3	-9	10
C/C(=N/N=C/c1ccccc1O)c1ccccc1O	-2	10*	-37	7
CCOC(=O)c1ccc(N=c2sc(C(=O)OC)cc(=O)n2CCCN2CCOCC2)cc1	0	11	-2	0
CC(OC(=O)CNS(=O)(=O)c1ccc(C#N)cc1)C(=O)Nc1ccc(Cl)cn1 (stereo not given)	-1	11*	2	8
Cc1ccc2c(c1)C(=O)C(=O)N2CCCOc1ccccc1C	-4	4	-13	19
Cc1cccc(CC2S/C(=N/N=C/c3ccco3)N(c3ccccc3)C2=O)c1 (stereo not given)	5	14*	7	-29
O=C(Nc1ccc(N2CCCCC2)c(C(=O)O)c1)c1ccco1	2	10*	-22	-12
COc1ccc(NC(=O)CCOc2ccccc2)cc1	-1	0	-1	6
Cc1ccc(-n2c(=O)c3ccc(C(=O)NCc4ccco4)cc3n(Cc3ccccc3C#N)c2=O)cc1	-7	-10	37*	35*
CCc1nnc(SCC(=O)NC2CCCC2)nc1CC	-4	9.8*	-9	19
COc1ccc2c(c1)Sc1ccccc1N2CCN(C)C	19*	-4	-8	-108
COC(=O)c1nc2nc(-c3cccs3)cc(C(F)(F)F)n2n1	0	11*	-30	2
COc1ccc2[nH]cc(CCNC(=S)NC3CCCC3)c2c1	-2	-2	24	9
COc1ccc(S(=O)(=O)N2CCOCC2)cc1NC(=O)CN1C(=O)NC(C)(C2CC2)C1=O (stereo not given)	-6	-3	-20	24
O=C(CN1C(=O)NC2(CCCCC2)C1=O)Nc1ccc2[nH]c(=O)[nH]c2c1	1	-2	6	-5
Cc1cc(C)nc(SCC(=O)c2ccc(F)cc2F)n1	-3	3	-11	13
N/C(=N\OC(=O)N1CCOCC1)c1ccc(Br)cc1	0	-2	5	-1
SMILES	MOR-DOR ag	HTR5A ag	HTR5A inv ag	OPRM1-OPRD1 inv
Cc1cc(C(=O)COC(=O)c2ccc(O)cc2)c(C)n1CC1COc2ccccc2O1 (stereo not given)	2	12*	-43	-12
C=CCn1c(SCC(=O)Nc2ccccc2C)nc2sc(C)c(C)c2c1=O	3	1	-20	-16
Cc1cccc2c1NC(=O)C2(c1ccc(O)cc1)c1ccc(O)cc1	124*	44*	-107	i
Cc1c(NS(=O)(=O)c2cc(C(=O)NC(C)c3ccccc3)ccc2Cl)c(=O)n(-c2ccccc2)n1C (stereo not given)	-3	2	-5	16
OC(CNC1Cc2ccccc2C1)COc1ccc(Cl)cc1 (stereo not given)	2	-4	-14	-9
CC(=O)Nc1cccc(/C(C)=N/Nc2ccc(S(=O)(=O)Nc3ccccc3C(=O)O)cc2[N+](=O)[O-])c1	-2	1	28	9
CCCC(=O)Nc1cc(C)cn(Cc2c(F)cccc2Cl)c1=O	-1	6	-24	7
CCOC(=O)C1=C(O)/C(=C/c2ccc(-c3ccccc3C(=O)O)o2)SC1=Nc1ccc(OC)cc1	-5	-1	8	20
CC1=[N+](C)c2ccc3ccccc3c2C1(C)C	9	13*	-37	-69
C[C@H]1CN=C(Nc2ccccc2)N1CC1CCCCCC1	-5	7	2	23
O=C(N1CCCC1)C12CCC3CC(CC(C3)C1)C2	2	-6	-23	-12
O=C(CCn1c(=S)[nH]c2ccccc2c1=O)N1CCCCC1	-2	9.4*	-35	13
Nc1nc(CSC(=S)N2CCOCC2)nc(Nc2ccc(F)cc2)n1	-2	1	-16	13
CCOc1ccccc1C1c2[nH]c3ccccc3c2C[C@H]2C(=O)N(C3CCN(Cc4ccccc4)CC3)CC(=O)N12 (stereo not given in full)	-1	0	1	5
CCOC(=O)c1c(C)[nH]c(=S)c(C#N)c1-c1ccc(OC)cc1	-2	-3	6	13
COc1cccc(N(C(=O)CCl)C(C(=O)NCCc2ccccc2)c2cccs2)c1 (stereo not given)	68*	61*	-75	-362
O=C1CC(C(=O)O)S/C(=N\NC(=O)c2ccccc2)N1 (stereo not given)	-2	12*	11	9
c1cc(-c2cc3cc(N4CCOCC4)ccc3o2)cs1	2	0	-1	-11
Cc1cccc(OC(=O)c2ccc3nccnc3c2)c1	1	9.4*	-14	-6
COc1ccc(C)cc1-n1c(SCC(=O)NCC2CCCO2)nc2c([nH]c3ccccc32)c1=O (stereo not given)	1	2	-15	-3
COc1ccccc1C(=O)N/C(=C\c1cn(C)c2ccccc12)C(=O)N1CCOCC1	-3	11*	16	14
CC1OC(CC(=O)O)CC2=C1C(=O)c1c(O)cccc1C2=O (stereo not given)	30*	-5	21	-130
C=CCn1c(=N)n(CC(=O)c2ccc(OC)cc2)c2ccccc21	-3	-3	7	15
CN(CCCNC(=O)CCc1cn(C)c2ccccc12)C1CCCCC1	1	-5	17	-5
O=C(CN(C1CCCCC1)S(=O)(=O)c1ccc(Cl)cc1)NCc1cccnc1	-2	13*	-1	9
SMILES	MOR-DOR ag	HTR5A ag	HTR5A inv ag	OPRM1-OPRD1 inv
COc1cccc(NC(=O)CSCC(=O)O)c1	-2	14*	-31	9
Cc1ccccc1/C(N)=N/OC(=O)c1cccs1	9	12*	-1	-59
Cn1c2ccccc2c(=O)c2ccc(NCCc3cccs3)cc21	6	14*	-19	-35
Cc1noc(C)c1COc1ccc(C(=O)OCC(=O)N2CC3(C)CC2CC(C)(C)C3)cc1 (stereo not given)	0	-1	-31	-2
O=C(Nc1ccccc1)C(Cl)C(=O)c1ccccc1 (stereo not given)	-19	-13	51*	96*
CCO[C@H]1OC(C(=O)NC2CC2)=C[C@@H](c2coc3ccccc3c2=O)[C@@H]1CCCO	-1	4	7	7

Compound activity (PubChem BioAssay)
